The values that follow come from PubChem BioAssay (NCATS).

Several values for one entry are separate records, joined by “and”; a condition that tells them apart may be missing. Equal values may be shown once. Results filed as inconclusive are left out. Activity calls are given as the source filed them. Unless noted, the call rests on the fitted dose curve; in most records, active means well fitted curve in the direction sought with a large enough effect; inconclusive means small, poorly fitted or top-dose-only effect, or another doubt; inactive means no such curve, though single readings can be large; an effect the other way counts as inactive or inconclusive.

The nature of test [1]: AP1 Signaling Pathway (AID 357; active means well fitted curve in either direction with a large enough effect, not every such curve was filed as active;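 further: ME-180 reporter cells stimulated with EGF at its EC50 level; on the % scale 0 is the no-effect control and ±100 the full control effect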). To be noted: ME-180 AP-1-bla reporter, EGF-induced, beta-lactamase ratio, 5 h. The method, boiled down:
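Cells are seeded overnight, exposed to compound titrations and an EC50 level of EGF for 5 hours at 37 °C, then loaded with CCF4 dye for 2.5 hours. Beta-lactamase activity under the AP-1 element is read as a blue/green ratio.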

Test [2] is described as follows: NFAT Signaling Pathway (AID 444; active means well fitted curve in either direction with a large enough effect, not every such curve was filed as active;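 further: carbachol stimulus at about its EC50 of 1 µM final; on the % scale 0 is the no-effect control and ±100 the full control effect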). To be noted: Jurkat NFAT-bla M1, carbachol, beta-lactamase ratio, 5 h. The method, boiled down: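 Jurkat cells with NFAT-driven β-lactamase reporter and co-expressed M1 receptor, stimulated with carbachol (final 1 uM, ~EC50), compound titration, 5 h at 37 °C. CCF4 loaded 1 h at RT; 460/530 nm ratio gave %activity and AC50.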
A short description of test [3]: Stat Signaling Pathway (AID 446; active means well fitted curve in either direction with a large enough effect, not every such curve was filed as active;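 further: ME-180 cervical cancer cells given 40 pM IL-6 alongside compound; SIE-controlled beta-lactamase reporter measured as 460/530 nm FRET emission ratio; on the % scale 0 is the no-effect control and ±100 the full control effect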). To be noted: ME-180 (cervical carcinoma) SIE beta-lactamase reporter, IL-6 stimulated, 5 h. A digest of the protocol:
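IL-6/STAT signaling read in ME-180 cells via an SIE beta-lactamase reporter. Stimulus was 40 pM IL-6 (its AC50) for 5 hrs, so both activation and inhibition register.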

For test [4], the target named is Glucocorticoid receptor (Homo sapiens) (UniProt P04150). The test can be described thus: GR-GFP Redistribution (AID 450;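 active means compounds whose dose series gives a full or clear partial fitted curve of increased nuclear translocation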; further: potency means the concentration at half of the fitted maximal effect). The settings on record: U2OS GR-GFP nuclear translocation, laser cytometry, 2 h.
Test [5] shares this target. As to the kind of experiment: GR-EFC Redistribution (AID 451; calls by dose curve; further: potency means the concentration at half of the fitted maximal effect). To be noted: CHO-K1 GR-EFC translocation, beta-gal luminescence, 2 h. The method, boiled down:
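CHO-K1 cells expressing nuclear EA and GR-ED fragments of b-gal; compounds titrated up to 46 uM final, 2 h at 37 C. GR nuclear translocation read as complemented b-gal luminescence after 1 h RT detection.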

For test [6], the target named is Mitogen-activated protein kinase 10 (Mus musculus) (UniProt Q61831). The test can be described thus: JNK3 AlphaScreen Assay (AID 530; active means well fitted curve in either direction with a large enough effect, not every such curve was filed as active;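 further: kinase came from lysate of stimulated human HepG2 cells; signal reports phosphorylation of biotinylated GST-cJun 1-79 at Ser73 with 10 µM ATP; on the % scale 0 is the no-effect control and ±100 the full control effect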). The method, boiled down: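 Pre-activated (IL-1β/TNFα) JNK3 in HepG2 lysates phosphorylates biotin-GST-cJun(1-79), 10 uM ATP; anti-phospho-cJun(Ser73) AlphaScreen read at room temperature, pH 7.6 Tris buffer. Compounds pre-incubated 15 min as titrations.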
For orientation: Alpha assays give light when donor and acceptor beads are brought close together.

Test [7] has as its target 3',5'-cyclic-AMP phosphodiesterase 4B (Homo sapiens) (UniProt Q07343). The test can be described thus: qHTS Assay for Inhibitors of PDE-IV (AID 607; active means well fitted activation curve with a large enough effect in the main read-out, with a control signal flat, not every such curve was filed as active; further: % of control where 0% means no effect). The method, boiled down:
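Live HEK293 cells with a modified cyclic nucleotide-gated (CNG) channel report intracellular cAMP via membrane-potential dye fluorescence (ex 535/em 590 nm). Endogenous PDE-IV was targeted. Compounds were tested at up to 22.9 uM final; RO 20-1724 100 uM served as control.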
On the technique in general: In qHTS, concentration-response curves come from the screen itself.

Test [8] concerns the target Guanine nucleotide-binding protein G(i) subunit alpha-1 (Homo sapiens) (UniProt P63096). As to the kind of experiment: qHTS Assay for Inhibitors of RGS12 GoLoco Motif Activity (Green Fluorophore) (AID 879).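 Further: 0% = labeled peptide with Gαi1 and full inhibition = labeled peptide alone without protein; negative values mean loss of peptide binding seen as reduced polarization.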 The method, boiled down: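 Fluorescence polarization assay: 50 nM Gαi1 with 10 nM FITC-labeled RGS12 GoLoco peptide in 10 mM Tris pH 7.5, 150 mM NaCl, 0.1 mM GDP, 0.05% NP40, 10 min at room temperature with compound.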

For test [9], the target named is Cytochrome P450 2C9 (Homo sapiens) (UniProt P11712). The test can be described thus: qHTS Assay for Inhibitors and Substrates of Cytochrome P450 2C9 (AID 883). Further: on the % scale 0 is the no-effect control and ±100 the full control effect; nearly all actives have a fitted effect of over 60% in size. The method, boiled down: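 Signal: luciferase luminescence reporting luciferin produced by CYP2C9. Conditions: 10nM enzyme, Luciferin-H 100uM at KM, 25mM KPO4, 37C, 60 min NADPH-driven reaction. Reference: 57uM sulphaphenazole as 100% inhibition.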

Test [10] deals with Cytochrome P450 2D6 (Homo sapiens) (UniProt P10635). The test can be described thus: qHTS Assay for Inhibitors and Substrates of Cytochrome P450 2D6 (AID 891).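 Further: luciferin methyl ether substrate demethylated by CYP2D6 with NADPH regeneration; on the % scale 0 is the no-effect control and ±100 the full control effect; nearly all actives have a fitted effect of over 60% in size.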 The method, boiled down: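 Human CYP2D6 (5 nM) with 30 uM Luciferin-ME EGE (at Km) in 100 mM KPO4, compound preincubated 10 min, then NADPH regeneration system for 60 min at room temperature. Luciferin read by luminescence; normalized to 1.43 uM quinidine.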

Test [11] can be described thus: qHTS Assay for Identification of Small Molecule Antagonists for NFkB Signaling Pathway (AID 895; active means well fitted inhibition curve with a large enough effect in the signal ratio, with a control signal flat, not every such curve was filed as active; the % refers to the signal ratio; further: on the % scale 0 is the no-effect control and ±100 the full control effect). A digest of the protocol:
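ME-180 NFkB-bla cells (beta-lactamase under NFkB response element), plated overnight, treated with compound then 10 pM TNF alpha (about EC50) for 5 hrs at 37 C. LiveBLAzer FRET read at 460/530 nm emission, 405 nm excitation.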

Test [12] deals with Cytochrome P450 2C19 (Homo sapiens) (UniProt P33261). The test can be described thus: qHTS Assay for Inhibitors and Substrates of Cytochrome P450 2C19 (AID 899). Further: on the % scale 0 is the no-effect control and ±100 the full control effect; nearly all actives have a fitted effect of over 60% in size. A digest of the protocol:
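Signal comes from luciferase acting on luciferin released by CYP2C19-mediated hydroxylation of Luciferin-H EGE, 10uM (KM). Assay mix: 5nM enzyme, 50mM KPO4; 60 min at 37C with NADPH regeneration. Data normalized against 57uM ketoconazole.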

A short description of test [13]: Confirmation and Secondary Assay for Modulators of Hemoglobin Beta Chain Splicing at IVS2 654 locus (AID 910).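 Further: HeLa cells stably carrying EGFP split by mutant beta-globin IVS2-654 intron; % of control where 0% means no effect.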 A digest of the protocol:
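HeLa cells stably expressing EGFP interrupted by β-globin IVS2-654 intron, seeded overnight in Opti-MEM/2% FCS, then treated 2 days at 37 °C. Restored splicing read as total peak GFP intensity per well by laser scanning cytometry (488 nm excitation, 500–520 nm emission); 500 nM antisense PNA as control.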

Test [14] is described as follows: qHTS Assay for Identification of Small Molecule Agonists for Thrombopoietin (TPO) Signaling Pathway (AID 917). Further: on the % scale 0 is the no-effect control and ±100 the full control effect. A digest of the protocol: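 Murine Ba/F3 cells stably expressing human TPO receptor and a Glycoprotein IIb promoter–luciferase reporter were IL-3-starved overnight, then treated with compounds plus TPO (26 pM final, its EC50) for 24 hrs at 37 C; luminescence was read.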

Test [15] in a line: Confirmation and Secondary Assay for Modulators of Hemoglobin Beta Chain Splicing at IVS2 705 locus (AID 930).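 Further: HeLa cells stably expressing the EGFP-705 splicing reporter; GFP fluorescence per well restored by corrected splicing of the IVS2-705 intron in EGFP; % of control where 0% means no effect.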 The method, boiled down:
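HeLa cells stably carrying EGFP interrupted by mutant beta-globin intron 2 (IVS2-705) treated 2 days at 37C with compound; 500 nM antisense PNA as control. Correct splicing read as total peak GFP intensity per well by laser-scanning cytometry.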

Test [16] has as its target Pyruvate kinase (Leishmania mexicana) (UniProt Q27686). As to the kind of experiment: qHTS Validation Assay for Inhibitors of Leishmania Mexicana Pyruvate Kinase (AID 945).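 Further: 0% = DMSO only neutral control wells.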 The method, boiled down: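 Eight-point qHTS titrations in triplicate, data normalized to DMSO neutral control. Reaction: 0.2 nM LmPYK E451W mutant, 0.5 mM PEP, 0.1 mM ADP, 7 mM MgCl2, pH 7.2, one hour at room temperature; luminescent ATP detection.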

In test [17] the target is Alpha-galactosidase A (Homo sapiens) (UniProt P06280). The test can be described thus: Counterscreen for Glucocerebrosidase Inhibitors: qHTS Assay for Human alpha-Galactosidase at pH 4.5 (AID 992). Further: 0% is about no effect. The method, boiled down:
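Read-out is 4-methylumbelliferone fluorescence (365 nm excitation, 440 nm emission) after a pH 10 NaOH/glycine stop. Reactions held 2 nM enzyme and 80 uM substrate at pH 4.5 for 20 min at room temperature.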
On the technique in general: A counterscreen serves to expose hits that act by an unwanted route or on another target.

Test [18] is described as follows: qHTS Assay for Lipid Storage Modulators (AID 1519; calls by dose curve). The settings on record: Drosophila S3 cells, BODIPY lipid droplet/cell ratio, laser cytometry, cells loaded with oleic acid. A digest of the protocol:
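Cells seeded at 5,000 per well were treated with compounds over a concentration series and loaded with oleic acid (400 uM, as added). Lipid droplet fluorescence (488 nm excitation, 500-530 nm channel) was read by laser-scanning cytometry and normalized to 20 uM Triacsin C.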

Test [19] deals with Ubiquitin carboxyl-terminal hydrolase 1 (Homo sapiens) (UniProt O94782). The test can be described thus: Inhibitors of USP1/UAF1: Pilot qHTS (AID 504865).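 Further: rhodamine fluorescence freed from ubiquitin-rhodamine substrate followed over time; top concentration of the series differs between compounds; on the % scale 0 is the no-effect control and ±100 the full control effect; nearly all actives have a fitted effect of over 35% in size.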 The method, boiled down:
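USP1/UAF1 complex (1nM) preincubated with compound 15 min at room temperature, then Ub-Rho substrate (150nM final) added. Fluorescence read kinetically at 480/540 nm, 6 reads every 60 seconds. Buffer: 50mM HEPES pH 7.8, 0.5mM EDTA, 0.1 mg/ml BSA, 1mM TCEP, 0.01% Tween-20.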

Test [20] concerns the target DNA dC->dU-editing enzyme APOBEC-3G (Homo sapiens) (UniProt Q9HC16). The test can be described thus: qHTS for inhibitors of Vif-A3G interactions: Validation (AID 588379). Further: 0% is about no effect. The method, boiled down:
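HeLa cells stably expressing Vif and A3G-eYFP, 700 cells/well, incubated overnight at 37 deg C, then exposed to compound overnight at 37 deg C. Inhibition of Vif-mediated degradation read as increased yellow fluorescence (Ex 488/Em 500-530) by laser-scanning cytometry.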

Test [21] in a line: Primary qHTS for small molecule stabilizers of the endoplasmic reticulum resident proteome: Secreted ER Calcium Modulated Protein (SERCaMP) assay (AID 1508630). Further: on the % scale 0 is the no-effect control and ±100 the full control effect. The method, boiled down: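 GLuc-SERCaMP-expressing SH-SY5Y cells, pretreated 16 h with compound, are challenged with thapsigargin to empty ER calcium stores; after 4 h, coelenterazine is added directly to the medium and luminescence is imaged.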

Sequence of 3',5'-cyclic-AMP phosphodiesterase 4B (Homo sapiens) (Q07343 whole entry, looked up): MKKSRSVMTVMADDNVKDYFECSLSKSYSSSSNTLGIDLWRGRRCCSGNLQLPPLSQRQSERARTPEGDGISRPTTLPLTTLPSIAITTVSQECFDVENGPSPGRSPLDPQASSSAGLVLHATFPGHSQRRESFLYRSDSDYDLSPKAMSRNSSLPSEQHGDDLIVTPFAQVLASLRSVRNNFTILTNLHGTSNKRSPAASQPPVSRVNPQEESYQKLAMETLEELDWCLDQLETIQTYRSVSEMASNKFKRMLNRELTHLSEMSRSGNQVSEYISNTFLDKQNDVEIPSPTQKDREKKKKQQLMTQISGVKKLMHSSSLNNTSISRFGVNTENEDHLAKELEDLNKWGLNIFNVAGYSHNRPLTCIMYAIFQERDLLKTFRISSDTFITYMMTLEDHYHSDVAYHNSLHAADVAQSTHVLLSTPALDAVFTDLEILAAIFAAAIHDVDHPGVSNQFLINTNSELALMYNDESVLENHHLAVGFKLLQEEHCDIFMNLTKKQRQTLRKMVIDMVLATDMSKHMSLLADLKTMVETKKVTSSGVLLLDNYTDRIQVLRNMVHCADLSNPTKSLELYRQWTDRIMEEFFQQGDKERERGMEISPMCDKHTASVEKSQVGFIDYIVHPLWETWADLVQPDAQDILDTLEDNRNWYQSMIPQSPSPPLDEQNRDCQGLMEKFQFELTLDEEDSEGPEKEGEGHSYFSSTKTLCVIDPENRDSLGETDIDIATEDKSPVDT
Sequence of Glucocorticoid receptor (Homo sapiens) (P04150 whole entry, looked up): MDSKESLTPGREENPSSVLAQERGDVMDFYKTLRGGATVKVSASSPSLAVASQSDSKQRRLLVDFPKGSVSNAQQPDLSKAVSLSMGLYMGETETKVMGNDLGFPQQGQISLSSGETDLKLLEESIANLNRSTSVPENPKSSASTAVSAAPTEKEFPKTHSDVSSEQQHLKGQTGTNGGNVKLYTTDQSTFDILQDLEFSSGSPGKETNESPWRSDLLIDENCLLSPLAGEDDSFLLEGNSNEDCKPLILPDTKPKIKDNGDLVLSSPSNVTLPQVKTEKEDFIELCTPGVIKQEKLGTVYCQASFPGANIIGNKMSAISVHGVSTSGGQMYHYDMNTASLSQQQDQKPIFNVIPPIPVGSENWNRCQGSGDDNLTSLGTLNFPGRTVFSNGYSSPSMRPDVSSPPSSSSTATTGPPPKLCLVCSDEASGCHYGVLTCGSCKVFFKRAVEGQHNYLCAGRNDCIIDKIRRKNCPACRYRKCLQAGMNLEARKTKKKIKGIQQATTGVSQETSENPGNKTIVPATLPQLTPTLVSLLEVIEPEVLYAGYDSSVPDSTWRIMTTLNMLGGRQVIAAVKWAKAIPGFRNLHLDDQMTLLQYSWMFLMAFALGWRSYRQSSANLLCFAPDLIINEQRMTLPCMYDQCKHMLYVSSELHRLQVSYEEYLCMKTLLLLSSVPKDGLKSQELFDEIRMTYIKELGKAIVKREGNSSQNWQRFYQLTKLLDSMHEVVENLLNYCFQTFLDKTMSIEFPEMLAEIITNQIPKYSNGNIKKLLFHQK
Sequence of Cytochrome P450 2C9 (Homo sapiens) (P11712 whole entry, looked up): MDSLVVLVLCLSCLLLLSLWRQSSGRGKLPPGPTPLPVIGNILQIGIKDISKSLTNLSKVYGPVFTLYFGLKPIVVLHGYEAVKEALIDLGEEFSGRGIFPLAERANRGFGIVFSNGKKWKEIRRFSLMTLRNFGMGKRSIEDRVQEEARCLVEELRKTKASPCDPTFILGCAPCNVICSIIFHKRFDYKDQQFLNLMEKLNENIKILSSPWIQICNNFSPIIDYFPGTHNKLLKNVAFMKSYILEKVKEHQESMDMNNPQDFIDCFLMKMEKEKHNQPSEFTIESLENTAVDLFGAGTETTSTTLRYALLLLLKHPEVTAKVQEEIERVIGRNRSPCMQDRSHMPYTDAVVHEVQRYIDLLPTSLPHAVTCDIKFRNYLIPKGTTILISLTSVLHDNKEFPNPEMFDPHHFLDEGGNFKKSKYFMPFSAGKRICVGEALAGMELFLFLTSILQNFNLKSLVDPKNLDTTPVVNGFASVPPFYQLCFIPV
Sequence of Cytochrome P450 2D6 (Homo sapiens) (P10635 whole entry, looked up): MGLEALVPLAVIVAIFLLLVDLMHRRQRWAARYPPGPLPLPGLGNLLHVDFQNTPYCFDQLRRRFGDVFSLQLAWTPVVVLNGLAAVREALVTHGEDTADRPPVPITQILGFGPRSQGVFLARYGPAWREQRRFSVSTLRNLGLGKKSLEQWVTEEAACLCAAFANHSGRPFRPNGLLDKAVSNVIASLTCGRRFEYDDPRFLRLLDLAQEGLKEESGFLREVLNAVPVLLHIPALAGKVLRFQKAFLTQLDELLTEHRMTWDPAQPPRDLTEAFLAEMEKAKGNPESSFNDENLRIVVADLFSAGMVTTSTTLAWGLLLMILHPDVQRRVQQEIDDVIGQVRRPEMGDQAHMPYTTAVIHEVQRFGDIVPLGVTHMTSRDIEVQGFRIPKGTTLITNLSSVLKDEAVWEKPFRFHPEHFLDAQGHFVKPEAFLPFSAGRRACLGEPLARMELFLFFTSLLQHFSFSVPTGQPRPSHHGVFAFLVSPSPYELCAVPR
Sequence of Ubiquitin carboxyl-terminal hydrolase 1 (Homo sapiens) (O94782 whole entry, looked up): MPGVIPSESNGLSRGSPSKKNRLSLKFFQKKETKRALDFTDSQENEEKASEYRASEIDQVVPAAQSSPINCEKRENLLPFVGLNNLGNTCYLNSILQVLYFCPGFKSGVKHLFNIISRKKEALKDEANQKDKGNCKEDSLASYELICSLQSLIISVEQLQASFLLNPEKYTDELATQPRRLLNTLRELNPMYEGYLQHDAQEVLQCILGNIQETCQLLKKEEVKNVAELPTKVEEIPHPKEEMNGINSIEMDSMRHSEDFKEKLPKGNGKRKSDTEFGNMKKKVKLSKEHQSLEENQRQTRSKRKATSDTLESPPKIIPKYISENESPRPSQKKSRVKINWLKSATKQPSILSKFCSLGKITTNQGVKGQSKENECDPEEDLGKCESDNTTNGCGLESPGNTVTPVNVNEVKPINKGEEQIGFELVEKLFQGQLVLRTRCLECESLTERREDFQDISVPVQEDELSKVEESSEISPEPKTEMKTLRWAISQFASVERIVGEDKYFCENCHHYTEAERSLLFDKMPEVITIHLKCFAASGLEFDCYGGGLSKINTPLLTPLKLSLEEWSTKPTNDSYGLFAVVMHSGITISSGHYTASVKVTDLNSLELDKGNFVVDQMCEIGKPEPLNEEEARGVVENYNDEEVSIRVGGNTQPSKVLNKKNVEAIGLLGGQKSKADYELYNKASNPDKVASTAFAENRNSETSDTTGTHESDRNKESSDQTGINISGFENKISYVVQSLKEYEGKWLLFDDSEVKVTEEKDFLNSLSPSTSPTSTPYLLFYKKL
Sequence of Guanine nucleotide-binding protein G(i) subunit alpha-1 (Homo sapiens) (P63096 whole entry, looked up): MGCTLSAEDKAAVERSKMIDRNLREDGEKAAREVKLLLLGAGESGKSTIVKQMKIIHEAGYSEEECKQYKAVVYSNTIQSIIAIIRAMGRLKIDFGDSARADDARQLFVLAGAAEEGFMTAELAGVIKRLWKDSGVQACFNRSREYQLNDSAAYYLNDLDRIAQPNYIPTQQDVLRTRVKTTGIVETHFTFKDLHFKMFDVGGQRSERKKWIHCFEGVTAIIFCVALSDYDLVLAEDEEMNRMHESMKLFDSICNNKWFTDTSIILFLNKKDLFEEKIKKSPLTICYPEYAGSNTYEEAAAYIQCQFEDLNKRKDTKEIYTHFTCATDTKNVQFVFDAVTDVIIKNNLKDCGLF
Sequence of Alpha-galactosidase A (Homo sapiens) (P06280 whole entry, looked up): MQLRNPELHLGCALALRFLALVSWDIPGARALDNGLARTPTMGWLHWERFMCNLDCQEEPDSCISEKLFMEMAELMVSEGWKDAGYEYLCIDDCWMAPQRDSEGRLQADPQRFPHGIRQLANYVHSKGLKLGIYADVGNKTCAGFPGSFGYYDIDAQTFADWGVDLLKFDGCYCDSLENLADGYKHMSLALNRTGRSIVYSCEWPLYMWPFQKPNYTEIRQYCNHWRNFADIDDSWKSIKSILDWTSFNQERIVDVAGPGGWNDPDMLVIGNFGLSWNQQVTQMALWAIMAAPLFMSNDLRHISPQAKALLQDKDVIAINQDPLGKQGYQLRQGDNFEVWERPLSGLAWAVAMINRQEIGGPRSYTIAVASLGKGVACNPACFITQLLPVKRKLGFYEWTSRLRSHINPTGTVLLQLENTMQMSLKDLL
Sequence of Pyruvate kinase (Leishmania mexicana) (Q27686 2-499 E452W): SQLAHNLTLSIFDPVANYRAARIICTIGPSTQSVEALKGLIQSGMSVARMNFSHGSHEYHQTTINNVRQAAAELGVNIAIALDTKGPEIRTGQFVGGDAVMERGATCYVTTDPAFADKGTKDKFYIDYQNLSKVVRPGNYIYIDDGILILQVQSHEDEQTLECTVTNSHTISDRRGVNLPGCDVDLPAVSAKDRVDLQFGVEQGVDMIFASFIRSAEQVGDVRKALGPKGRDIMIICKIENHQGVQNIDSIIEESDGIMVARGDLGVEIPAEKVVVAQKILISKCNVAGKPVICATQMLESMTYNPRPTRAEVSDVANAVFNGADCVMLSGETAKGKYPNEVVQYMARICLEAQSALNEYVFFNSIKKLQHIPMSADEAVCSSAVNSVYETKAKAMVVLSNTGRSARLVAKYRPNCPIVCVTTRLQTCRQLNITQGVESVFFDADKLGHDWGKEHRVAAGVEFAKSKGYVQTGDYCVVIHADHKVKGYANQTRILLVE
Sequence of DNA dC->dU-editing enzyme APOBEC-3G (Homo sapiens) (Q9HC16 whole entry, looked up): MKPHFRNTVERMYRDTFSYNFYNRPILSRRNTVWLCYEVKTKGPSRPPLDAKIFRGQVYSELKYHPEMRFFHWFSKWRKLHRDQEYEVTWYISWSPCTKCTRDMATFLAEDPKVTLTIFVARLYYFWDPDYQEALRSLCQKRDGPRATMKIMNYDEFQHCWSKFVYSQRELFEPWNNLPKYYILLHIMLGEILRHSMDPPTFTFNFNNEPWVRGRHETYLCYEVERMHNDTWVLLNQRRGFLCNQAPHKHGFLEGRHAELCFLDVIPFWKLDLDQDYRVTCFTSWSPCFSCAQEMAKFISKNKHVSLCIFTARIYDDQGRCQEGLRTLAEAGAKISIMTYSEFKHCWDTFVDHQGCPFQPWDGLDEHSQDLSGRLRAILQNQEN

Turning to `O=C1CC[C@H](N2C(=O)c3ccccc3C2=O)C(=O)N1`, the activity change, negative = inhibition in [1] (at 17.2 µM (top of the series)) was 0.427% (inactive); in test [1] (at 38 µM (top of the series)) it was -0.244% (inactive); in test [2] (at 17.2 µM (top of the series)), -1.74% (inactive); in test [2] (at 38 µM (top of the series)), -10.1% (inactive); in test [18] (at 25.7 µM (top of the series)), -1.97% (inactive); in [18] (at 57.5 µM (top of the series)) it was -4.08% (inactive). Also, the figures for the activity, negative = inhibition in [3] (at 17.2 µM (top of the series)) and in test [3] (at 38 µM (top of the series)) were 3.42% (inactive) and -18.4% (inactive), respectively. The Potency is > 46 µM (inactive) and > 20.6 µM (inactive) in test [4]; > 46 µM (inactive) and > 20.6 µM (inactive) in test [5]. In addition, the Potency result in test [6], in [7], in [9], in test [10], in test [11] and in [12] was “inactive” throughout. In addition, the Potency entry in test [14], in [16], in [19], in test [20] and in test [21] was “inactive” each time. Besides, the molecule was classed as inactive in test [8], in test [13], in test [15] and in [17]. Also, the max response was 11% and -21.2% in [18] (measured here: cell count channel max response); 5.6% and -23.7% in test [18] (measured here: lipid channel max response).

Turning to `NCC(O)COc1cccc2ccccc12` (stereo not drawn), in test [21], the Potency entry was “inactive”.
